# In PubChem BioAssay (NCI):
# About 83,000 compounds went through this panel and 20% of them were active in at least one assay; those are over-represented in the sample as a whole.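 Assay: single dose, 48 h. Readout: percent growth (0 = no net growth; negative = cell death). Active: <10.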 Unmarked numbers belong to inactive results. Calls of active or inactive are those of the source.
# Key:
# Experiment in all cases: NCI-60 one-dose screen, 48 h (100 = growth as untreated, 0 = no growth, -100 = all killed)
# HL-60(TB) leukemia = conditions: 10 µM unless noted
# NCI-H226 lung = conditions: 10 µM
# NCI-H322M lung = conditions: 10 µM
# HOP-62 NSCLC = conditions: 10 µM
# NCI-H460 lung = conditions: 10 µM
# A549/ATCC NSCLC = conditions: 10 µM
# 786-0 renal = conditions: 10 µM
# COLO 205 colon = conditions: 10 µM
# DU-145 prostate = conditions: 10 µM
# SF-268 CNS = conditions: 10 µM
# SF-295 CNS = conditions: 10 µM
# SF-539 CNS = conditions: 10 µM
# HT29 colon = conditions: 10 µM
# SNB-75 CNS = conditions: 10 µM
# SNB-19 CNS = conditions: 10 µM
# U251 CNS = conditions: 10 µM
# PC-3 prostate = conditions: 10 µM
# EKVX NSCLC = conditions: 10 µM
# UO-31 renal = conditions: 10 µM
# ACHN renal = conditions: 10 µM
compound,measurement,setting,value
CCOC(=O)c1c(NCC(=O)Nc2cccc([N+](=O)[O-])c2)sc(C(C)=O)c1C,growth,HL-60(TB) leukemia,-18.4% (active)
COc1ccccc1N1CCN(C2=CC(=O)C(C)=C(C)C2=O)CC1,growth,HL-60(TB) leukemia,113%
O=C(/C=C/c1csc(Br)n1)NO,growth,HL-60(TB) leukemia,-36.2% (active)
Cc1cc(Br)ccc1-n1cc(C#N)c(N)c1C(=O)c1ccc(Br)cc1,growth,HL-60(TB) leukemia,110%
Cc1cc(C(=O)Nc2sc3c(c2C(N)=O)CCC(=O)C3)ccc1OCCN1CCCCC1,growth,HL-60(TB) leukemia,63.3%
COc1ccccc1Cn1cc(C#N)c(N)c1C(=O)c1ccc(Br)cc1,growth,HL-60(TB) leukemia,92.8%
Oc1ccc(CSc2nnc(-c3ccccc3)n2-c2ccccc2)c2cccnc12,growth,HL-60(TB) leukemia,7.9% (active)
O=C(N/N=C/c1ccc([N+](=O)[O-])s1)c1[nH]c2ccc(Br)cc2c1-c1ccccc1,growth,HL-60(TB) leukemia,-28.9% (active)
COc1ccc(-c2nc3ccc(-c4nnc(SCC(=O)Nc5ccc(C(=O)/C=C/c6ccc(Cl)cc6)cc5)o4)cc3[nH]2)cc1,growth,HL-60(TB) leukemia,94.1%
Cn1c(SCC(=O)c2ccc(Br)cc2)nc2ccccc2c1=O,growth,HL-60(TB) leukemia,92.1%
O=S(=O)(NCCNc1nccc(-n2cnc3ccccc32)n1)c1ccc(C(F)(F)F)cc1,growth,HL-60(TB) leukemia,73.8%
O=C1CC(=O)N2CSCN(C(c3ccccc3)c3nc4ncncc4[nH]3)C2=N1 (configuration not stated),growth,HL-60(TB) leukemia,118%
COc1cc(OC)c(S(=O)(=O)N(CCCl)CCCl)cc1C(=O)/C=C/c1ccc(Cl)cc1,growth,NCI-H226 lung,78.9%
same,growth,NCI-H322M lung,71.9%
same,growth,HOP-62 NSCLC,91.7%
same,growth,NCI-H460 lung,77.7%
same,growth,A549/ATCC NSCLC,71.5%
same,growth,786-0 renal,64.4%
same,growth,COLO 205 colon,101%
same,growth,DU-145 prostate,68.8%
same,growth,SF-268 CNS,73.2%
same,growth,SF-295 CNS,88.7%
same,growth,SF-539 CNS,51.3%
same,growth,HT29 colon,79.5%
same,growth,SNB-75 CNS,37.8%
same,growth,SNB-19 CNS,65.2%
same,growth,U251 CNS,55.1%
same,growth,PC-3 prostate,70.3%
same,growth,EKVX NSCLC,85.5%
same,growth,UO-31 renal,66.9%
same,growth,ACHN renal,65.3%
same,growth,HL-60(TB) leukemia,49.4%
